Source: PubChem BioAssay AID1159580 (chemical genetic matrix, 2015)
The whole screen tested about 5,500 compounds, of which about 2,000 (36%) were called active. Another 18% or so got no clear call; they are omitted. Cut-off read from the data, not from the text of the source: active = normalized growth mostly below about 0.91 (no sharp cut-off); inconclusive = no clear call, values can overlap the other calls; inactive = mostly above about 0.92. Some of the results follow.

Experiment: chemical genetic growth profiling, strain panel (AID 1159580);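 note: tested at 20 µM; growth read once vehicle control cultures reached saturation at 30 °C; 1 = growth at the plate median or of vehicle wells; lower values mean less growth of the strain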
Conditions: growth OD

Measured: normalized growth

CC1=NCCc2c1[nH]c1cc(O)ccc21
inactive: S. cerevisiae deletion strains, locus YJR075W, strain HOC1, active compounds read low 0.988 | S. cerevisiae deletion strains, locus YKL009W, strain mrt4, active compounds read low 0.951 | S. cerevisiae deletion strains, locus YKL068W, active compounds read low 0.993 | S. cerevisiae deletion strains, locus YKL085W, strain MDH1 (second series), active compounds read low 0.988 | S. cerevisiae deletion strains, locus YKL085W, strain MDH1, active compounds read low 0.988 | S. cerevisiae deletion strains, locus YKL160W, strain elf1, active compounds read low 0.955 | S. cerevisiae deletion strains, locus YKL190W, strain CNB1, active compounds read low 0.999 | S. cerevisiae deletion strains, locus YKR001C, strain vps1, active compounds read low 0.993 | S. cerevisiae deletion strains, locus YKR026C, strain gcn3, active compounds read low 0.989 | S. cerevisiae deletion strains, locus YKR091W, strain srl3, active compounds read low 0.988 | S. cerevisiae deletion strains, locus YLL001W, strain dnm1, active compounds read low 0.984 | S. cerevisiae deletion strains, locus YLL026W, active compounds read low 0.992 | S. cerevisiae deletion strains, locus YLL041C, strain sdh2, active compounds read low 0.97 | S. cerevisiae deletion strains, locus YLR027C, strain aat2, active compounds read low 0.985 | S. cerevisiae deletion strains, locus YLR039C, strain RIC1, active compounds read low 0.993 | S. cerevisiae deletion strains, locus YLR058C, strain SHM2, active compounds read low 0.971 | S. cerevisiae deletion strains, locus YLR102C, strain apc9, active compounds read low 0.993 | S. cerevisiae deletion strains, locus YLR113W, strain HOG1, active compounds read low 1 | S. cerevisiae deletion strains, locus YLR221C, strain rsa3, active compounds read low 1.03 | S. cerevisiae deletion strains, locus YLR258W, strain gsy2, active compounds read low 0.967 | S. cerevisiae deletion strains, locus YLR262C, strain YPT6 (second series), active compounds read low 0.989 | S. cerevisiae deletion strains, locus YLR262C, strain YPT6, active compounds read low 0.95 | S. cerevisiae deletion strains, locus YLR268W, strain sec22, active compounds read low 1.05 | S. cerevisiae deletion strains, locus YLR320W, strain mms22, active compounds read low 1.03 | S. cerevisiae deletion strains, locus YLR330W, strain CHS5, active compounds read low 0.996 | S. cerevisiae deletion strains, locus YLR342W, strain FKS1 (second series), active compounds read low 0.996 | S. cerevisiae deletion strains, locus YLR342W, strain FKS1, active compounds read low 0.992 | S. cerevisiae deletion strains, locus YLR357W, strain rsc2, active compounds read low 0.973 | S. cerevisiae deletion strains, locus YLR370C, strain arc18, active compounds read low 0.973 | S. cerevisiae deletion strains, locus YLR371W, strain rom2, active compounds read low 0.978 | S. cerevisiae deletion strains, locus YLR384C, strain iki3, active compounds read low 0.994 | S. cerevisiae deletion strains, locus YLR418C, strain cdc73, active compounds read low 0.995 | S. cerevisiae deletion strains, locus YML016C, strain PPZ1, active compounds read low 0.997 | S. cerevisiae deletion strains, locus YML032C, strain rad52, active compounds read low 0.995 | S. cerevisiae deletion strains, locus YML120C, strain ndi1, active compounds read low 0.962 | S. cerevisiae deletion strains, locus YML124C, strain tub3, active compounds read low 0.988 | S. cerevisiae deletion strains, locus YMR058W, strain fet3, active compounds read low 0.994 | S. cerevisiae deletion strains, locus YMR078C, strain ctf18, active compounds read low 0.979 | S. cerevisiae deletion strains, locus YMR125W, strain sto1, active compounds read low 0.928 | S. cerevisiae deletion strains, locus YMR129W, active compounds read low 0.986 | S. cerevisiae deletion strains, locus YMR205C, strain PFK2, active compounds read low 0.95 | S. cerevisiae deletion strains, locus YMR223W, strain ubp8, active compounds read low 0.961 | S. cerevisiae deletion strains, locus YMR231W, strain pep5, active compounds read low 0.991 | S. cerevisiae deletion strains, locus YMR263W, strain SAP30, active compounds read low 0.99 | S. cerevisiae deletion strains, locus YMR307W, strain GAS1, active compounds read low 0.987 | S. cerevisiae deletion strains, locus YNL067W, strain RPL9B, active compounds read low 1.02 | S. cerevisiae deletion strains, locus YNL071W, strain lat1, active compounds read low 0.981 | S. cerevisiae deletion strains, locus YNL128W, strain TEP1, active compounds read low 0.97 | S. cerevisiae deletion strains, locus YNL153C, strain GIM3, active compounds read low 1 | S. cerevisiae deletion strains, locus YNL183C, strain NPR1, active compounds read low 0.928 | S. cerevisiae deletion strains, locus YNL209W, strain ssb2, active compounds read low 0.988 | S. cerevisiae deletion strains, locus YNL233W, strain BNI4, active compounds read low 1 | S. cerevisiae deletion strains, locus YNL248C, strain rpa49, active compounds read low 0.926 | S. cerevisiae deletion strains, locus YNL250W, strain rad50, active compounds read low 0.981 | S. cerevisiae deletion strains, locus YNL271C, strain bni1, active compounds read low 1 | S. cerevisiae deletion strains, locus YNL298W, strain CLA4, active compounds read low 0.985 | S. cerevisiae deletion strains, locus YNL307C, strain MCK1, active compounds read low 0.988 | S. cerevisiae deletion strains, locus YNL322C, strain KRE1 (second series), active compounds read low 0.981 | S. cerevisiae deletion strains, locus YNL322C, strain KRE1, active compounds read low 0.992 | S. cerevisiae deletion strains, locus YNR049C, strain mso1, active compounds read low 0.97 | S. cerevisiae deletion strains, locus YNR052C, strain pop2, active compounds read low 0.995 | S. cerevisiae deletion strains, locus YOL006C, strain TOP1, active compounds read low 1.04 | S. cerevisiae deletion strains, locus YOL012C, strain htz1 1.3 | S. cerevisiae deletion strains, locus YOL147C, strain pex11, active compounds read low 0.998 | S. cerevisiae deletion strains, locus YOR001W, strain rrp6, active compounds read low 1.01 | S. cerevisiae deletion strains, locus YOR061W, strain CKA2, active compounds read low 0.978 | S. cerevisiae deletion strains, locus YOR069W, strain VPS5, active compounds read low 0.973 | S. cerevisiae deletion strains, locus YOR070C, strain gyp1, active compounds read low 1.01 | S. cerevisiae deletion strains, locus YOR080W, strain dia2, active compounds read low 1.01 | S. cerevisiae deletion strains, locus YOR083W, strain WHI5, active compounds read low 0.954 | S. cerevisiae deletion strains, locus YOR106W, strain vam3, active compounds read low 0.93 | S. cerevisiae deletion strains, locus YOR136W, strain idh2, active compounds read low 0.985 | S. cerevisiae deletion strains, locus YOR144C, strain elg1, active compounds read low 0.994 | S. cerevisiae deletion strains, locus YOR184W, strain ser1, active compounds read low 0.969 | S. cerevisiae deletion strains, locus YOR231W, strain MKK1, active compounds read low 0.985 | S. cerevisiae deletion strains, locus YOR265W, strain rbl2, active compounds read low 0.976 | S. cerevisiae deletion strains, locus YOR270C, strain vph1, active compounds read low 1.02 | S. cerevisiae deletion strains, locus YOR290C, strain snf2, active compounds read low 0.911 | S. cerevisiae deletion strains, locus YOR316C, strain cot1, active compounds read low 0.992 | S. cerevisiae deletion strains, locus YPL051W, strain arl3, active compounds read low 1.01 | S. cerevisiae deletion strains, locus YPL055C, strain LGE1, active compounds read low 0.956 | S. cerevisiae deletion strains, locus YPL078C, strain atp4, active compounds read low 0.928 | S. cerevisiae deletion strains, locus YPL106C, strain sse1, active compounds read low 0.943 | S. cerevisiae deletion strains, locus YPL240C, strain hsp82, active compounds read low 0.992 | S. cerevisiae deletion strains, locus YPL241C, strain CIN2, active compounds read low 0.996 | S. cerevisiae deletion strains, locus YPL256C, strain CLN2, active compounds read low 0.991 | S. cerevisiae deletion strains, locus YPR119W, strain clb2, active compounds read low 0.989 | S. cerevisiae deletion strains, locus YPR141C, strain kar3, active compounds read low 0.981 | S. cerevisiae deletion strains, locus YPR163C, strain tif3, active compounds read low 1 | S. cerevisiae deletion strains, locus YPR167C, strain met16, active compounds read low 0.998 | S. cerevisiae deletion strains, strain wtn01, active compounds read low 0.992 | S. cerevisiae strains, strain wild type, active compounds read low 0.988
